# The supplement of paper PMC6555819
# Legend:
# Assay in all cases: PBM binding z-score (relative to random genomic background probes); higher = stronger binding; sequences stand for … in GC…GCGATTGACAGCGTAGAATGAAGG
# [1] = test system: FXR:RXRa (NR concentration 270 nM, RXRa partner concentration 90 nM)
# Method in brief: (§1)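 Scanned fluorescence from custom Agilent 4×180K protein-binding microarrays was regression-normalized. Binding z-scores use random background probes as reference. Ligand-free nuclear receptor dimers were incubated on the arrays for 1 h and detected with antibodies against each partner (one per run).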
# [2] = test system: LXRa:RXRa (NR concentration 270 nM, RXRa partner concentration 90 nM)
# Method in brief: as §1
# [3] = test system: LXRa homodimer (NR concentration 270 nM)
# Method in brief: as §1
# [4] = test system: LXRb:RXRa (NR concentration 270 nM, RXRa partner concentration 90 nM)
# Method in brief: as §1
# [5] = test system: LXRb homodimer (NR concentration 270 nM)
# Method in brief: as §1
# [6] = test system: PPARa:RXRa (NR concentration 270 nM, RXRa partner concentration 90 nM)
# Method in brief: as §1
# [7] = test system: PPARg:RXRa (NR concentration 180 nM, RXRa partner concentration 90 nM)
# Method in brief: as §1
# [8] = test system: PPARg:RXRa 270nM:90nM, anti-RXR (NR concentration 270 nM, RXRa partner concentration 90 nM)
# Method in brief: as §1
# [9] = test system: PPARg:RXRa 30nM:10nM, anti-RXR (NR concentration 30 nM, RXRa partner concentration 10 nM)
# Method in brief: as §1
# [10] = test system: PPARg:RXRa 90nM:30nM, anti-RXR (NR concentration 90 nM, RXRa partner concentration 30 nM)
# Method in brief: as §1
# [11] = test system: PPARg:RXRa DBDmut IVT, anti-RXR (DBD mutation: RXRa K156A/R161A, NR concentration 270 nM, RXRa partner concentration 90 nM)
# Method in brief: as §1
# [12] = test system: PPARg:RXRa IVT, anti-PPARg (NR concentration 270 nM, RXRa partner concentration 90 nM)
# Method in brief: as §1
# [13] = test system: PPARg DBDmut:RXRa IVT, anti-PPARg (DBD mutation: PPARg1 K132A/R137A, NR concentration 270 nM, RXRa partner concentration 90 nM)
# Method in brief: as §1
# [14] = test system: PPARg DBDmut IVT, anti-PPARg (DBD mutation: PPARg1 K132A/R137A, NR concentration 270 nM)
# Method in brief: as §1
# [15] = test system: PPARg homodimer (NR concentration 180 nM)
# Method in brief: as §1
# [16] = test system: PXR:RXRa (NR concentration 270 nM, RXRa partner concentration 90 nM)
# Method in brief: as §1
# [17] = test system: PXR homodimer (NR concentration 270 nM)
# Method in brief: as §1
# [18] = test system: RARa:RXR (NR concentration 270 nM, RXRa partner concentration 90 nM)
# Method in brief: as §1
# [19] = test system: RARa homodimer (NR concentration 270 nM)
# Method in brief: as §1
# [20] = test system: RARb:RXRa (NR concentration 270 nM, RXRa partner concentration 90 nM)
# Method in brief: as §1
Sequence,PBM binding z-score [1],PBM binding z-score [2],PBM binding z-score [3],PBM binding z-score [4],PBM binding z-score [5],PBM binding z-score [6],PBM binding z-score [7],PBM binding z-score [8],PBM binding z-score [9],PBM binding z-score [10],PBM binding z-score [11],PBM binding z-score [12],PBM binding z-score [13],PBM binding z-score [14],PBM binding z-score [15],PBM binding z-score [16],PBM binding z-score [17],PBM binding z-score [18],PBM binding z-score [19],PBM binding z-score [20]
GCATATAGGTAATACAAGGTGACAGTCCGATTGT,0.924,1.5,0.00702,0.333,-0.21,1.16,1.5,1.19,0.699,0.902,4.45,3.54,1.4,0.834,0.847,0.242,0.189,1.36,0.735,0.42
GCATATACGTAATACAAGGTGAAAGTCCGATTGT,0.409,0.28,0.383,0.441,0.0307,0.855,0.906,0.499,0.287,0.554,-0.0308,0.718,0.51,1.15,0.296,0.381,0.191,0.815,0.672,0.666
CGTCCAAGTTCAATGCTAGGTCAGTGAAAGCATT,3.05,3.56,2.36,1.92,0.297,2.42,-0.0137,0.79,-0.404,0.397,0.331,0.878,0.0119,0.59,2.95,4.21,4.73,3.6,1.33,3.79
AGCCAAAGTTCACTAGGTAACGTAAGATTCAGCT,4.84,4.92,2.67,2.81,0.629,4.51,5.95,5.78,3.24,5.12,2.5,4.42,0.974,0.266,2.28,3.96,2.4,2.78,0.158,4.68
TCAGACAGGTGAAGGTAACTCATGTACGCAGTCG,0.849,1.03,-0.116,0.964,-0.0252,1.26,0.954,2.14,4.07,2.81,2.93,1.04,0.0578,0.317,0.397,0.672,0.214,0.117,0.348,1.04
TCTTGTAGATCAACAGGAGGTTAAAAAAGATCGA,0.243,2,0.321,1.34,-0.17,1.54,0.116,1.59,2.66,2.31,1.2,0.996,0.773,1.21,-0.0647,0.969,-0.197,0.92,0.296,0.47
AGCGAAAGGTCGTGAGGTGAGTATACAGAAAGGC,5.99,3.84,-0.142,3.17,-0.2,5.26,4.55,4.97,1.84,3.25,0.425,2.63,0.478,1.08,1.38,2.81,0.0715,3.96,0.217,4.29
AGTCTAAGTTCAGGACGAGGTAACGTAAAGCACG,1.61,1.56,0.288,0.821,-0.194,1.82,0.831,0.749,0.345,0.385,-0.507,0.167,0.154,0.579,1.1,2.21,1.18,1.79,0.351,2.95
TCATATAGGTAATATAGGTGAAAGTCGGCATCTA,0.703,1.07,0.157,0.856,0.102,2.92,3.31,3.65,4.1,3.94,5.06,5.68,1.83,1.71,1.03,0.599,-0.0145,1.09,0.799,0.469
TATACAGGGTCAAAGGCCAGAGTGCGAATGTCGA,7.16,6.05,2.6,4.8,2.58,6.08,8.23,7.43,5.95,7.86,2.54,4.9,2.49,2.56,5.37,4.79,1.14,6.61,1.49,4.59
ATCTCTAGGTAACCAAGCTCAGTGAATGCCGAAC,0.0567,-0.156,-0.0842,-0.416,0.643,0.0797,0.181,0.28,-0.0374,0.235,2.93,2.13,1.25,0.885,0.709,-0.105,0.251,0.193,0.798,0.0628
TAGCCTAGGGCATGCGGGCCAGTATAGTGTCGGC,-0.782,-0.599,-1.01,-1.17,-1.07,-0.591,-0.378,-0.777,-1.03,-0.989,-0.968,0.354,-0.499,-1.43,-1.51,-0.802,-0.955,-0.692,-0.647,0.881
CCGAGTAGGTTATGGGGCAGTCAGGCAACGGTGA,0.0419,0.326,-0.0975,0.378,-0.292,1.76,2.58,3.74,1.39,3.3,2.72,3.05,-0.267,-0.985,0.752,-0.312,0.274,-0.198,0.265,0.933
AGTCATAGTTCATCTAGGTAACGTAAGATATGCT,2.22,2.66,1.11,1.59,0.357,2.84,2.87,3.22,1.32,2.47,0.73,2.74,1.12,0.57,1.23,2.03,1.24,1.78,0.89,3.26
CGTCCAAGGTCAATGCTAGGTCAGTGAAAGCATT,6.67,5.72,2.67,3.98,0.958,5.11,4.02,4.74,1.16,3.17,3.41,3.83,0.477,0.749,6.35,5.01,1.68,6.41,1.72,5.23
CCTACTGGGCCAAAGGTCATGGATTCCAATGCTC,5.14,5.37,2.61,5.06,0.296,6.56,12,9.45,10.3,10.5,5.34,6.68,-0.19,-0.578,2.93,5.44,0.496,6.58,0.489,4.92
ATATGTAGGTTAAGGGTCATTCAGGTTGGTTCGC,5.11,5.05,3.62,4.41,1.4,6.68,11.5,9.78,10.3,11.1,7.43,7.64,1.5,1.61,4,5.48,2.98,5.87,2.71,3.79
TCATATAGGTATAGGTGAAAGTCGAACGATATGA,0.449,0.366,-0.346,0.177,-0.47,1.42,1.72,2.44,3.51,3.05,2.01,1.55,0.818,1.13,0.0595,0.316,0.0974,0.665,0.0245,0.587
CCTTACGGGTCACTCCAGGTGATAGCATCGGAGT,5.24,5.98,0.158,3.34,-0.0681,4.26,3.57,3.66,1.31,2.64,2.72,3.72,-0.0866,-0.18,1.04,3.75,0.145,3.53,0.42,3.51
TCGAGTAGGTTAGTTGGGGCATTCAGCCAACATA,0.131,-0.106,-0.363,0.412,-0.31,0.49,-0.334,0.635,0.877,0.623,2.05,1.73,-0.651,-0.228,0.105,-0.283,-0.15,0.117,-0.0281,0.529
TCTGCTAGGTCAACAATGGTCAGCTAATCTGCTA,3.1,3.67,-0.0289,2.16,0.366,3.29,2.13,3,2.07,2.54,4.05,4.05,0.64,0.264,1.23,1.94,-0.276,2.29,-0.189,4.11
GCTGATAGGTCAACTGATGGTCAGCTAAAGCTCG,5.47,4.76,0.669,3.53,0.283,4.84,3.41,4.06,1.34,2.96,3.71,3.35,-0.33,-0.713,4.6,3,-0.565,4.46,1.39,4.48
CAAACTAGGTCACCGGAAGGCCAAAGTCCGCATG,4.53,3.53,0.418,2.46,0.121,5.08,8.65,7.5,4.66,7.3,8.65,8.96,1.86,0.375,2.09,2.85,-0.0574,3.4,0.162,4.54
GCTATTACTTGAAAGGGCAACCGAATGATTCTCG,0.128,0.738,0.277,0.831,0.248,1,0.583,0.184,0.177,0.0562,0.661,0.239,-0.509,0.326,0.811,0.499,-0.0796,0.627,0.826,2.17
ACAGACAGGTGAGCGAAGGTAACTCAGCTGGACG,-0.11,-0.471,-0.638,-0.645,-0.759,0.0839,0.737,-0.0383,-0.389,0.269,0.465,0.783,0.567,-0.608,-0.706,-0.51,-0.963,0.056,-0.65,0.608
CTCGAAAGGTCGGTTGAGGTGCGTATACGGATAA,2.39,1.39,-0.235,1.24,-0.239,2.3,0.2,0.942,0.258,0.457,-0.22,0.354,-0.47,-0.617,0.786,1.84,0.0676,1.44,-0.0377,2.92
CGTCCAAGGTCCAAGGTCAGTGAAGAGATGACGG,1.55,1.08,0.179,1.1,-0.433,2.37,1.65,2.35,0.473,1.66,-0.345,0.595,-0.804,-0.592,1.34,1.67,0.584,2.28,0.674,3.29
CCTTACTGGTCACTGACAGGTTATAGCATTTGGA,0.509,0.779,0.811,0.822,0.49,0.699,0.266,0.384,-0.0661,0.378,1.41,0.777,0.395,0.913,1.46,0.611,0.48,0.74,1.52,1.72
